# In PubChem BioAssay (NCATS):
# Records with an inconclusive call do not appear. Entries that show only a call come without a potency. Values without a mark were called inactive. Active and inactive are the calls of the source. Calls follow the shape of the dose curve; as a rule, active = well fitted inhibition curve with a large enough effect; inconclusive = small, poorly fitted or top-dose-only effect; inactive = flat fitted curve, though single readings scatter.
# Test system: Zika virus NS2B-NS3 protease
# Experiment: Primary screen GU AMC qHTS for Zika virus inhibitors (AID 1347154); also: nearly all actives have a fitted effect of over 70% in size
# Conditions: Zika NS2B-NS3 unlinked protease, AMC fluorogenic substrate; series mostly up to 54.1 µM
# In short: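 Fluorogenic AMC-substrate cleavage by noncovalent NS2B-NS3 protease complex (25 nM, pH 8.0 Tris buffer with Tween 20) followed for 15 minutes at room temperature (~20% conversion). Percent inhibition from ex340/em450 signal change, fitted by 4-parameter Hill equation.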
SMILES,Potency,"activity change, negative = inhibition"
CC(O)CN(CCN(CC(C)O)CC(C)O)CC(C)O (stereo unspecified),inactive,–
CC12CCC(CC1)C(C)(C)O2,inactive,–
O=C(O)[C@H](O)c1ccccc1,inactive,–
CC[C@@]1(c2ccccc2)NC(=O)N(C)C1=O,inactive,–
NC(=O)NNc1ccccc1,inactive,–
[O-][n+]1cccc(CO)c1,inactive,–
O=C(Oc1ccccc1C(=O)O)c1ccccc1O,inactive,–
O=c1cc(CO)occ1O,inactive,–
CC1CC(OC(=O)C(O)c2ccccc2)CC(C)(C)N1C (stereo unspecified),inactive,–
CC(C)(C)[C@]1(O)CCN2C[C@H]3c4ccccc4CCc4cccc(c43)[C@@H]2C1,inactive,–
O=C(O)c1ccccn1,inactive,–
COc1ccc2cc1Oc1cc3c(cc1OC)CC[N+](C)(C)[C@H]3Cc1ccc(cc1)Oc1c(OC)c(OC)cc3c1[C@@H](C2)[N+](C)(C)CC3,inactive,–
C/C(=C(\CCOP(=O)(O)O)SC(=O)c1ccccc1)N(C=O)Cc1cnc(C)nc1N,–,0.0847% [at 4.99 µM]
O=C(O)Cc1sc(-c2ccccc2)nc1-c1ccc(Cl)cc1,inactive,–
CN1CCCCC1CCN1c2ccccc2Sc2ccc(S(C)=O)cc21 (stereo unspecified),inactive,–
CN1[C@@H]2CC[C@H]1CC(OC(=O)C(O)c1ccccc1)C2 (stereo partly specified),inactive,–
CN(N=O)C(=O)N[C@@H]1[C@@H](O)[C@H](O)[C@@H](CO)O[C@@H]1O,inactive,–
CCCCCCCCCCCCCCCCCCOCC(O)CO (stereo unspecified),inactive,–
O=c1cc[nH]c(=O)[nH]1,inactive,–
CCN(CC)CCSC(=O)C(c1ccccc1)c1ccccc1,inactive,–
C[C@@H]1CCN(C(=O)[C@H](CCCN=C(N)N)NS(=O)(=O)c2cccc3c2NC[C@H](C)C3)[C@@H](C(=O)O)C1,inactive,–
